An excerpt weighted towards active compounds, which were near 1.4% of everything screened.
KCNH2 3.1 block – qHTS for Inhibitors of KCHN2 3.1: Mutant qHTS; Potassium voltage-gated channel subfamily H member 2, brain isoform KCNH2 3.1 (human); U2OS KCNH2 3.1, thallium flux FluxOr; stronger effect = lower value; activity change, % (tested at about 1.8 µM); 0.95% of 340,000 active;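 active = maximum activity change below -70%; inconclusive = maximum activity change from -70% to -50%; inactive = maximum activity change above -50%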;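 also: thallium influx rate constant from kinetic fluorescence after stimulation buffer; % is scaled to controls: 0 for no effect and ±100 for the full control effect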
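Virally transduced U2OS (3.1 isoform, 4 h infection in dark at RT) → overnight 37 C → FluxOr + Red40 in HBSS/HEPES, 45 min → stimulation buffer, 2 min kinetic read → rate constant vs DMSO controls.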
hERG WT inh – qHTS for Inhibitors of KCHN2 3.1: Wildtype qHTS. Voltage-gated inwardly rectifying potassium channel KCNH2 (Homo sapiens), Q12809. U2OS, BacMam KCNH2, thallium flux FluxOr; stronger effect = lower value. activity change, % at 1.84 µM. 0.37% of 340,000 active. AID 720551, 2013;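 active = maximum activity change below -70%; inconclusive = maximum activity change between -70% and -50%; inactive = maximum activity change above -50%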; also: % is scaled to controls: 0 for no effect and ±100 for the full control effect
Target sequence (Q12809 whole entry, looked up): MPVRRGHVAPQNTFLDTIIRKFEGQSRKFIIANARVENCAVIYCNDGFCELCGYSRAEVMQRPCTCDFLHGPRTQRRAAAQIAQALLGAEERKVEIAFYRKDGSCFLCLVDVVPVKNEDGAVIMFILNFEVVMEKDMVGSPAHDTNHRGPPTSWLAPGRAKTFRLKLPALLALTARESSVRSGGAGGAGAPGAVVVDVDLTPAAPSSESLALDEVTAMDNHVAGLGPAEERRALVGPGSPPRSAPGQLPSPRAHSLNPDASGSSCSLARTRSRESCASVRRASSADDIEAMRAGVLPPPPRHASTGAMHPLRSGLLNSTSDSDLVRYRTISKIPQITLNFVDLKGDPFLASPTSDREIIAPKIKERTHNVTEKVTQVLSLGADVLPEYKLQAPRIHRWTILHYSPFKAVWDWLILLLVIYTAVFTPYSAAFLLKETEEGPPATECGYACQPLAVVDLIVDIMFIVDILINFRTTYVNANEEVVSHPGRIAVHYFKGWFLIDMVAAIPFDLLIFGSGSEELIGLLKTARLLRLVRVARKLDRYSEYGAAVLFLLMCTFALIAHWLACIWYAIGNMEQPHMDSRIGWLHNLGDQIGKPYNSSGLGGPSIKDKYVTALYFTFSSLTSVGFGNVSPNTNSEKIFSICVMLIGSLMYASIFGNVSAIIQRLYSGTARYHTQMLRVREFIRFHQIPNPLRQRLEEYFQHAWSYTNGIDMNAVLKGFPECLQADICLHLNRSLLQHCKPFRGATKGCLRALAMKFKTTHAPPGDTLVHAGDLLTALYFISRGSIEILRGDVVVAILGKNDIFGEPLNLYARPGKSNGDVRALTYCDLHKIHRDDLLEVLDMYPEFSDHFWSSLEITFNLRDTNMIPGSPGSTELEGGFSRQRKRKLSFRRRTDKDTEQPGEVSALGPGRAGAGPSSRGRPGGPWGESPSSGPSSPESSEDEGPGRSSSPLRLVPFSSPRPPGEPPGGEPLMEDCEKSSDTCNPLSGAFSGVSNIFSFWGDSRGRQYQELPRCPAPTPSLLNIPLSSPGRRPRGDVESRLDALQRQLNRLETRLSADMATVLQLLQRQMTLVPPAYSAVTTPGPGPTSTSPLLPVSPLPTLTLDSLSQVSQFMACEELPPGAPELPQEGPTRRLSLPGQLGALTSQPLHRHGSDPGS
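U2OS cells transduced with wild-type KCNH2 virus are loaded with FluxOr dye for 45 min, and thallium flux is measured in kinetic reads before and after stimulation buffer. Rate constants are normalized to DMSO controls.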
MmCpn inh – Inhibitors of TCP-1 ring complex (TRiC) of Methanococcus maripaludis (MmCpn): qHTS. Potency, µM (doses to about 76.9 µM), for inactives: top-dose activity, negative = inhibition, hits mostly inhibitors. Chaperonin Mm-Cpn (Methanococcus maripaludis). 0.031% of 330,000 active. purified Mm-Cpn ATPase, ADP Transcreener TR-FRET; also: potency is read from the fitted curve at half-maximal effect; % is scaled to controls: 0 for no effect and ±100 for the full control effect; nearly all actives have a fitted effect of over 80% in size
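Measured: ADP formation by purified Mm-CPN. Conditions: 25 nM protein, 10 uM ATP, Tris pH 7.4 with Mg2+, K+ and DTT, 37°C for 30 min. Detection: Transcreener HTRF after 30 min at room temperature.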
uPA generation – qHTS for Inhibitors of Cell Surface uPA Generation; cell surface uPA generation assay, qHTS; Potency, µM (series often up to 38.3 µM), inactives show top-dose activity change, negative = inhibition, usual class: inhibitors; 0.31% of 330,000 active; AID 540303, 2011; active = well fitted inhibition curve with a large enough effect; inconclusive = small, poorly fitted or top-dose-only effect; inactive = no such curve, though single readings can be large or run the other way; tested in mouse RAW 264.7 cells; also: potency is read from the fitted curve at half-maximal effect; % is scaled to controls: 0 for no effect and ±100 for the full control effect; nearly all actives have a fitted effect of over 55% in size
S-ASM inh – Inhibitors of Secretory Acid Sphingomyelinase (S-ASM): qHTS; placental ASM, HMU-PC fluorogenic substrate, 60 min; Potency, µM (highest dose often 57.5 µM), for inactives: at the top dose activity change, negative = inhibition, most hits filed as inhibitors; 0.006% of 340,000 active; also: potency is read from the fitted curve at half-maximal effect
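Human placenta-derived ASM enzyme was preincubated with compound for 10 minutes at room temperature, then given fluorogenic substrate HMU-PC0 (9 uM final) for 60 minutes at 37 °C; a pH 10 stop preceded fluorescence reading at Ex 386/Em 447 nm.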
p53 reactivator – qHTS assay for re-activators of p53 using a Luc reporter. AID 504706, 2011. 0.063% of 320,000 active. Potency, µM (highest dose often 92.2 µM), without a hit: top-dose activity change, positive = activation, most hits filed as activators. H1299 p53-A138V BP100-luciferase reporter, luminescence, 24 h; also: potency is read from the fitted curve at half-maximal effect; % of control where 0% means no effect; nearly all actives have a fitted effect of over 45% in size
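p53-null H1299 cells stably carrying temperature-sensitive p53-A138V and a BP100-luciferase reporter were pinned with compounds (4-point, 1:5 series) and held 24 hrs at 37 deg C. Luminescence was read 10 min after detection reagent.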
* = called active by the depositor. Unless noted, calls follow the shape of the dose curve; as a rule, active = well fitted curve in the direction sought with a large enough effect; inconclusive = small, poorly fitted or top-dose-only effect, or another doubt; inactive = no such curve, though single readings can be large; an effect the other way counts as inactive or inconclusive.

What do the screens show for `Cc1ccc(C(C)C)c(OC(=O)/C=C/c2ccccc2)c1`?
KCNH2 3.1 block: -91*; hERG WT inh: -12; MmCpn inh: 0%; S-ASM inh: -5%; p53 reactivator: 16%

What do the screens show for `CC(C(O)c1ccc(O)cc1)N1CCC(Cc2ccccc2)CC1` (stereo not given)?
KCNH2 3.1 block: -88*; hERG WT inh: 53; MmCpn inh: 0%; uPA generation: -15%; S-ASM inh: -1%; p53 reactivator: -4%

What do the screens show for `Cc1ccc(-n2c(SCC(=O)Nc3ccc4cn[nH]c4c3)nnc2-c2ccco2)cc1`?
KCNH2 3.1 block: -112*; hERG WT inh: -10; MmCpn inh: 1%; uPA generation: 9%; S-ASM inh: -8%; p53 reactivator: -6%

How did O=[N+]([O-])c1ccc(/C=N/N2CCN(Cc3ccccc3)CC2)cc1 do in these assays?
KCNH2 3.1 block: -80*; hERG WT inh: -9; MmCpn inh: 1%; uPA generation: 15%; S-ASM inh: -15%

How did CCOc1ccc(C(=O)N2CCN(CCc3ccccc3)CC2)cc1OCC do in these assays?
KCNH2 3.1 block: -90*; hERG WT inh: -30; MmCpn inh: -1%; uPA generation: -1%; S-ASM inh: 3%

What do the screens show for `CSc1nsc(SC)c1NC(=O)N1CCCCC1`?
KCNH2 3.1 block: 3; hERG WT inh: -3; MmCpn inh: -10%; uPA generation: -1%; S-ASM inh: 9%; p53 reactivator: -1%

Results for CCOC(=O)Nc1ccc2nc(Sc3ccc(Cl)cc3)sc2c1 ?
KCNH2 3.1 block: -6; hERG WT inh: -4; MmCpn inh: inconclusive; uPA generation: 1.6µM*; S-ASM inh: -12%; p53 reactivator: 7%

What do the screens show for `CCOc1ccccc1/C=C/c1onc(C)c1S(=O)(=O)N1CCC(C(=O)N(CC)CC)CC1`?
KCNH2 3.1 block: -95*; hERG WT inh: 3; MmCpn inh: -2%; uPA generation: inconclusive; S-ASM inh: 43%; p53 reactivator: 5%

Results for Cn1c(=O)c2sccc2n(Cc2ccccc2)c1=O ?
KCNH2 3.1 block: -73*; hERG WT inh: -1; MmCpn inh: 0%; uPA generation: -2%; S-ASM inh: 3%; p53 reactivator: -3%

Results for COCCNC(=O)c1cc(S(=O)(=O)N(C)C2CCCCC2)ccc1Cl ?
KCNH2 3.1 block: 7; hERG WT inh: -9

How did Cc1ccsc1C(=O)C1CCCN(Cc2cc(F)ccc2-n2cccn2)C1 (stereo not given) do in these assays?
KCNH2 3.1 block: -81*; hERG WT inh: 0; MmCpn inh: 0%; uPA generation: -3%; S-ASM inh: 0%; p53 reactivator: -4%

Results for CCCCCCCC[n+]1cccc2c3ccccc3ccc21 ?
KCNH2 3.1 block: -2; hERG WT inh: -9; MmCpn inh: -3%; uPA generation: 0.89µM*; S-ASM inh: 305%; p53 reactivator: -5%

What do the screens show for `Cc1ccc(CNC(=O)C23CN(Cc4ccccc4)CC2C(c2cccc([N+](=O)[O-])c2)=NO3)cc1` (stereo not given)?
KCNH2 3.1 block: -72*; hERG WT inh: -7; MmCpn inh: 2%; uPA generation: 10%; S-ASM inh: 6%; p53 reactivator: -9%

How did Cc1ccc(NC(=O)CN(C)Cc2nc3ccccc3c(=O)[nH]2)c(Br)c1 do in these assays?
KCNH2 3.1 block: -25; hERG WT inh: 2; MmCpn inh: 0%; uPA generation: -1%; S-ASM inh: -8%; p53 reactivator: -4%

Results for CCOc1ccc(CCNC(=O)CCS(=O)(=O)c2ccc(Cl)cc2)cc1OCC ?
KCNH2 3.1 block: -21; hERG WT inh: 11; MmCpn inh: 2%; uPA generation: -9%; S-ASM inh: -1%; p53 reactivator: -5%

How did COC(=O)c1[nH]c2ccc(C)cc2c1NC(=O)C(C)N1CCN(C2CCCCC2)CC1 (stereo not given) do in these assays?
KCNH2 3.1 block: inconclusive; hERG WT inh: -44; MmCpn inh: 1%; uPA generation: 2%; S-ASM inh: 6%; p53 reactivator: 5%

What do the screens show for `C[C@H](CO)N1C[C@H](C)[C@H](CN(C)S(=O)(=O)c2cccs2)Oc2ncc(-c3cc4ccccc4o3)cc2C1=O`?
KCNH2 3.1 block: 8; hERG WT inh: 3

Results for Cc1ccc(-c2sc(-c3ccccc3)nc2CC(=O)Nc2ccccc2F)cc1 ?
KCNH2 3.1 block: -10; hERG WT inh: 5; MmCpn inh: -11%; uPA generation: 4%; S-ASM inh: -5%; p53 reactivator: -2%

What do the screens show for `COC(CNC(=O)CNC(=S)N(CCCN1CCOCC1)Cc1cccs1)OC`?
KCNH2 3.1 block: -5; hERG WT inh: 0; MmCpn inh: 0%; uPA generation: 9%; S-ASM inh: 6%; p53 reactivator: -4%

What do the screens show for `CC(=O)NCC1CCCN(C(=O)c2oc3c(F)cccc3c2C)C1` (stereo not given)?
KCNH2 3.1 block: -126*; hERG WT inh: -16; MmCpn inh: -1%; uPA generation: 8%; S-ASM inh: 5%; p53 reactivator: 11%

How did Clc1ccc(/C=N/NC2=Nc3cccc4cccc2c34)cc1 do in these assays?
KCNH2 3.1 block: -18; hERG WT inh: -1; MmCpn inh: 0%; uPA generation: 5%; S-ASM inh: -8%; p53 reactivator: inconclusive

What do the screens show for `CC(=O)Nc1ccc(-c2csc(N3CCC(C(N)=O)CC3)n2)cc1`?
MmCpn inh: -3%

What do the screens show for `CC1CCN(S(=O)(=O)c2cc([N+](=O)[O-])ccc2Cl)CC1`?
KCNH2 3.1 block: -14; hERG WT inh: -2; MmCpn inh: 3%; uPA generation: 7.9µM*; S-ASM inh: -4%; p53 reactivator: 26%

Results for COc1ccc(C(=O)C2CCCN(Cc3cccn3-c3ccccn3)C2)c(OC)c1 (stereo not given) ?
KCNH2 3.1 block: -91*; hERG WT inh: -48; MmCpn inh: -5%; uPA generation: -12%; S-ASM inh: 1%; p53 reactivator: -3%

What do the screens show for `N#C/C(=C\c1ccc(O)c(O)c1)C(=O)c1ccc(O)c(O)c1`?
KCNH2 3.1 block: 9; hERG WT inh: -5; MmCpn inh: -7%; uPA generation: 4µM*; S-ASM inh: -13%; p53 reactivator: 5%

High-throughput results as filed in PubChem BioAssay.
